Cruzain inh noDet: qHTS Assay for Promiscuous and Specific Inhibitors of Cruzain (without detergent); Cruzipain (Trypanosoma cruzi), P25779; purified cruzain, Z-FR-AMC fluorescence, no detergent; Potency, µM, for the others: max response, negative = inhibition, actives largely listed as inhibitors; 2.3% of 200,000 active; AID 1476, 2009;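 note: plate controls were enzyme without inhibitor for no effect and buffer without enzyme for full effect; nearly all actives have a fitted effect of over 40% in size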
Target sequence (P25779 123-467 limits assumed): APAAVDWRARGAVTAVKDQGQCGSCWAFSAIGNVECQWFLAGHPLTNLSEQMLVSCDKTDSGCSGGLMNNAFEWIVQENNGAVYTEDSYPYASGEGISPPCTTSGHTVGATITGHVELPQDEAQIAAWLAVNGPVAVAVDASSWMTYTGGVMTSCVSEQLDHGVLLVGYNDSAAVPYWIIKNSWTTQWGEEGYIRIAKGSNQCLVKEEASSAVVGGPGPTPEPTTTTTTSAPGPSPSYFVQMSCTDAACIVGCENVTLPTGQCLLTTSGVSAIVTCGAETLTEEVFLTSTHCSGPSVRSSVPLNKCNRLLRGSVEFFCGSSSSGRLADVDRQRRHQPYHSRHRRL
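Purified cruzain at 1.5 nM, pre-incubated 15 min with compound at room temperature in 100 mM sodium acetate pH 5.5, 5 mM DTT, 0.00005% Triton X-100. Reaction started with 2 uM Z-FR-AMC; AMC fluorescence increase over 60 s gives rate.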
Cruzain Triton: qHTS Assay for Promiscuous and Specific Inhibitors of Cruzain (with detergent); purified cruzain, Z-FR-AMC fluorescence, 0.01% Triton; Cruzipain (Trypanosoma cruzi), P25779; 0.43% of 200,000 active; Potency, µM, for the others: max response, negative = inhibition, most hits filed as inhibitors;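 note: plate controls were neutral wells for no effect and buffer without enzyme for full effect; nearly all actives have a fitted effect of over 40% in size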
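Read-out: AMC fluorescence (360 nm excitation, 450 nm emission), four reads over 2 min, first-to-third difference used. Conditions: cruzain 1.5 nM, Z-FR-AMC 2 uM, pH 5.5 acetate, 5 mM DTT, 0.01% Triton X-100.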
* = called active by the depositor; ? = inconclusive. Compounds with a hit are over-represented: about 2.4% of the library has one in this group of screens. Calls come from the whole dose curve; as a rule, active = well fitted curve in the direction sought with a large enough effect; inconclusive = small, poorly fitted or top-dose-only effect, or another doubt; inactive = no such curve, though single readings can be large; an effect the other way counts as inactive or inconclusive. Potency is the fitted concentration of half-maximal effect.

SMILES	Cruzain inh noDet	Cruzain Triton
COc1ccccc1NC(=O)Nc1ccc(Br)cn1	-6.3%	-1.4%
COc1ccccc1Nc1nc(-c2ccc(F)cc2)c2c(n1)-c1ccccc1OC2	10µM*	-4.8%
CC(C)c1ccc(/C=C(\C#N)c2nc(-c3ccc(O)cc3)cs2)cc1	?	7.0%
OC[C@@H](O)CNc1ncnc2ccccc12	2.1%	1.1%
CCc1ccc(OCc2nnc(SCC(=O)Nc3cccc(C(=O)N4CCOCC4)c3)o2)cc1	?	-3.1%
COc1cccc(Nc2nc(-c3sc(NC(=O)c4ccccc4)nc3C)cs2)c1	?	1.4%
Cc1ccccc1CNC(=O)Cn1ncn2nc(-c3cccs3)cc2c1=O	3.3%	-1.2%
COc1ccccc1NC(=O)CSc1nc2ccccc2cc1Cc1ccccc1	20µM*	0.6%
Clc1cccc(N2CCN(c3nc4ccccc4n4nnnc34)CC2)c1	20µM*	-3.0%
COc1ccccc1NC(=S)NC(=O)/C=C/c1ccco1	-29.1%	-21.3%
CC(C)CCNC(=O)C1CCN(C(=O)c2cc3sccc3n2Cc2ccc(Cl)cc2)CC1	23.2%	-6.3%
N#Cc1c(-c2ccccc2)no[n+]1[O-]	4.2%	-2.6%
CC(C)(C)c1ccc(OCC(=O)O)c(Cl)c1	12.2%	1.6%
CC(=O)c1cccc(NC(=O)C(OC(=O)c2ccccc2NS(=O)(=O)c2cccs2)c2ccccc2)c1 (stereo not drawn)	7.94µM*	-2.9%
[Cl][Pd][Cl].[S-]C1=C2N=CN[C-]2[NH+]=C[N-]1.[S-]c1ncnc2[nH]cnc12	0.6%	6.5%
ClC(=Nc1cccc2ccccc12)N(c1ccccc1)c1ccccc1	-5.4%	3.2%
CCCn1c(C)nc2c(NCC(C)(C)CN(C)C)nc(C)nc21	-7.7%	4.6%
COc1ccc(-c2nc(-c3ccccc3)c(-c3ccccc3)[nH]2)cc1Br	3.16µM*	-0.5%
CC1(C(=O)NC2CCCCC2)Cc2ccccc2C(=O)N1Cc1ccc(Cl)cc1 (stereo not drawn)	-1.4%	-0.9%
N#CCCCS(=O)(=O)c1ccccc1	-5.5%	1.5%
Cc1nn(-c2ccccc2)c(/N=C/c2ccc(O)cc2)c1-c1ccccc1	5.3%	-6.9%
Cc1ccc(-n2nc3cc(C)c(NC(=O)COc4ccccc4)cc3n2)cc1	11.2%	1.3%
O=C(Nc1cccc(Cl)c1)Nc1cccc(Cl)c1	1.8%	-11.2%
O=P(O)(O)OP(=O)(O)O	6.0%	0.1%
COc1ccc(-c2nc3ccccc3n3c(-c4cccc(C)c4)c4c(=O)n(C)c(=O)n(C)c4c23)cc1	4.2%	-1.7%
SMILES	Cruzain inh noDet	Cruzain Triton
CC(=O)c1cccc(S(=O)(=O)N2CCN(c3nc4cc(C)cc(C)c4cc3C#N)CC2)c1	15.8µM*	-1.1%
Cc1ccc(C(=O)NCC(=O)OCC(=O)Nc2ccccc2[N+](=O)[O-])cc1	7.94µM*	11.2µM*
COc1ccc2nc(NC(=O)CCc3nc(-c4ccccc4F)no3)sc2c1	7.94µM*	0.4%
CC(C)n1cc(/C=C2\NC(=O)N(c3cccc(Cl)c3)C2=O)c2ccccc21	25.1µM*	-0.5%
COc1ccc(OC)c(C(=O)CN2CCN(S(=O)(=O)c3ccc(Br)cc3)CC2)c1	25.1µM*	1.9%
CCOC(=O)NC(=O)/C(C#N)=N\Nc1ccc(Cl)cc1	5.01µM*	-2.0%
O=C(Nc1ccccc1)c1ccc(Br)c(S(=O)(=O)N2CCCCC2)c1	6.9%	-6.6%
Cc1cc(C)nc(N2CCC(C(=O)Nc3cccc(C(F)(F)F)c3)CC2)n1	-2.1%	-3.2%
Cc1csc(NC(=O)CSc2nnc(C)s2)n1	-11.4%	-0.2%
Cc1ccc(S(=O)(=O)N2CCN(CC(=O)NC3CCCc4ccccc43)CC2)cc1C (stereo not drawn)	?	0.9%
Cc1ccccc1C(c1c(C)n(C)n(-c2ccccc2)c1=O)c1c(C)n(C)n(-c2ccccc2)c1=O	3.9%	-0.2%
CCOC(=O)c1c(S(=O)(=O)NCC(=O)N2CCN(c3cccc(Cl)c3)CC2)c(C)n(C)c1C	?	2.7%
CCOc1ccccc1NC(=O)NCc1noc2ccc(C)cc12	10.2%	-6.2%
O=C(Oc1ccccc1)N1CCC2(CCCN(c3ccc(-c4ccccc4)cc3)C2)CC1	12.6µM*	0.4%
O=C(CSc1nc2c([nH]c3ccccc32)c(=O)n1-c1ccc(F)cc1)N1CCCc2ccccc21	3.8%	-0.4%
c1ccc2c(Nc3nc(N4CCOCC4)c4ccccc4n3)cccc2c1	-8.4%	-7.6%
Cn1c(=O)c(C(=O)COC(=O)c2cc(C(F)(F)F)nc3c(C(F)(F)F)cccc23)c(N)n(Cc2ccccc2)c1=O	-2.4%	3.1%
CCC(=O)N1CCc2cc(Br)cc(S(=O)(=O)N3CCN(c4cccc(Cl)c4)CC3)c21	-2.3%	0.4%
CCC1CN(C(=O)C2CCN(S(=O)(=O)c3c(C)noc3/C=C/c3ccccc3F)CC2)c2cc(Cl)ccc2O1 (stereo not drawn)	3.16µM*	-2.5%
CCNc1ncc2ncc(=O)n(C3CC3)c2n1	-0.9%	2.3%
CCOc1ccc(C(=O)Nc2ccc(-n3nncc3-c3ccccc3)cc2)cc1OCC	16.4%	-5.4%
O=C(NCc1ccco1)C(Cc1ccccc1)N1C(=O)C2C3C=CC(C3)C2C1=O (stereo not drawn)	-29.9%	25.1µM*
COc1cccc(CSc2nc3sc(C)c(C)c3c(=O)n2Cc2ccco2)c1	25.1µM*	-2.9%
Cc1cccc(-c2nc(SCC(=O)N(C)c3ccccc3)c3c(=O)n(C)c(=O)n(C)c3n2)c1	17.3%	1.2%
CCOC(=O)c1ccc(NC(=O)c2cnn(-c3ccc(C)cc3C)c2C2CCN(C(=O)OC(C)(C)C)CC2)cc1	-4.5%	-5.1%
SMILES	Cruzain inh noDet	Cruzain Triton
Cc1cccc(NC(=O)c2ccc(CNS(=O)(=O)c3ccc4c(c3)C(C)(C)C(=O)N4C)cc2)c1	24.0%	-4.7%
O=C(NCCc1ccccc1)C1CCN(S(=O)(=O)c2cccc3nsnc23)CC1	-6.4%	2.3%
Cc1cc(C)nc(NC(=NCCc2c[nH]c3ccccc23)NC(=O)Nc2ccc(Cl)cc2)n1	25.1µM*	-0.8%
CCSc1nnc(NC(=O)COc2cccc3ccccc23)s1	12.6µM*	-8.0%
O=C(CNC(=O)/C(=C\c1ccc(Br)cc1)NC(=O)c1ccccc1)OCc1ccccc1	?	10µM*
O=C(Cn1c(O)c(/C=C2\C=Nc3ccccc32)sc1=O)Nc1ccc2c(c1)OCO2	5.01µM*	-0.2%
Cc1cccc(NC(=O)CSc2nnc(NC(=O)c3ccc(S(=O)(=O)N4CCOCC4)cc3)s2)c1C	-11.2%	-0.8%
O=C(NCCCN1CCN(c2ccccc2)CC1)c1nnc(Cc2c(F)cccc2Cl)o1	-2.4%	-0.9%
O=C(COC(=O)c1ccc(-c2nnc(-c3ccccc3)o2)cc1)c1ccccc1	7.94µM*	-1.5%
C[C@]12C[C@@](C)(C=C1/C=C/c1ccc(C(F)(F)F)cc1)C(=O)C[C@H]2c1ccc(C(F)(F)F)cc1	-2.2%	-2.8%
CCOC(=O)c1c(C)oc2nc(C)nc(N3CCN(c4cccc(C)c4C)CC3)c12	5.7%	-1.3%
CCC(=O)Nc1cc2nn(-c3ccc(OC)cc3)nc2cc1C	?	8.0%
CS(=O)(=O)N1CCN(c2ccccc2NC(=O)c2cccc3ccccc23)CC1	6.3%	-2.4%
O=C(Nc1nnc(-c2ccccc2SCc2ccccc2F)s1)Nc1ccccc1F	3.16µM*	1.7%
COc1ccc(-c2cc(C)no2)cc1S(=O)(=O)NCc1cccs1	-4.1%	-0.1%
Cc1ccc2c(CN3CCN(S(=O)(=O)/C=C/c4ccccc4)CC3)cc(=O)oc2c1	25.1µM*	-2.0%
CN1C(=O)C2(SCC(=O)N2c2ccc(F)cc2)c2ccccc21 (stereo not drawn)	6.3%	-2.6%

Assay outcomes: PubChem, National Center for Advancing Translational Sciences (NCATS)
